# From PubChem BioAssay (NCATS)
# Records with an inconclusive call do not appear. Entries that show only a call come without a potency. The source made the active and inactive calls. Calls follow the shape of the dose curve; as a rule, active = well fitted inhibition curve with a large enough effect; inconclusive = small, poorly fitted or top-dose-only effect; inactive = no such curve, though single readings can be large or run the other way.
# Experiment: P-glycoprotein substrates identified in KB-3-1 adenocarcinoma cell line, qHTS therapeutic library screen (AID 1346986); also: nearly all actives have a fitted effect of over 60% in size;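 also: potency is for cytotoxicity meaning loss of cell viability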
# Settings: KB-3-1 parental cells viability, CellTiter-Glo, 72 h; series mostly up to 44.5 µM
# Summary of the method: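 Compounds were tested in dose-response against KB-3-1 and KB-8-5-11 cells at 37 degree C for 72 h, and viability was measured by luminescence. AC50 values came from curve fitting with class-based activity calls.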
# Potency is read from the fitted curve at half-maximal effect.
row,Structure (SMILES),Potency
1,COc1c(Cl)cc2c([nH]c3cnccc32)c1NC(=O)c1cccnc1C,inactive
2,Oc1cccc(-c2nc(N3CCOCC3)c3oc4ncccc4c3n2)c1,0.58 µM (active)
3,CC(C)(Sc1ccc(CCN(CCCCC2CCCCC2)C(=O)NC2CCCCC2)cc1)C(=O)O,inactive
4,c1ccc(-c2nn3c(c2-c2ccnc4cc(OCCN5CCOCC5)ccc24)CCC3)nc1,inactive
5,Cc1cccc(-c2nn(C(=S)Nc3ccccc3)cc2-c2ccnc3ccccc23)n1,inactive
6,CCn1c(-c2nonc2N)nc2cnc(Oc3cccc(NC(=O)c4ccc(OCCN5CCOCC5)cc4)c3)cc21,3.66 µM (active)
7,CCCc1nn(C)c2c(=O)[nH]c(-c3cc(S(=O)(=O)N4CCN(C)CC4)ccc3OCC)nc12,inactive
8,CCN(CC)CCCC(C)Nc1nc(C)cc(Nc2ccc3nc(C)cc(N)c3c2)n1 (stereo not given),inactive
9,Cc1ccc(-n2nc(C(C)(C)C)cc2NC(=O)Nc2ccc(OCCN3CCOCC3)c3ccccc23)cc1,inactive
10,COc1cc2nccc(Oc3ccc(NC(=O)NC4CC4)c(Cl)c3)c2cc1C(N)=O,inactive
